Holding throughout (test): DAPPL (digital affinity profiling via proximity ligation, sequencing); 10 mM Tris-HCl pH 7.5, 50 mM NaCl, 1 mM DTT, 4% glycerol, room temperature, 30 min; GST-TFs on glutathione beads, 16-mer random dsDNA library, 0.1% formaldehyde crosslink after washing; high values mean tight binding
Holding throughout (details): protein: recombinant; tags: N-terminal GST; dsDNA, one strand shown

One assay addresses T1, ETV2 (Homo sapiens, UniProt O00321 1-342).
T1 sequence: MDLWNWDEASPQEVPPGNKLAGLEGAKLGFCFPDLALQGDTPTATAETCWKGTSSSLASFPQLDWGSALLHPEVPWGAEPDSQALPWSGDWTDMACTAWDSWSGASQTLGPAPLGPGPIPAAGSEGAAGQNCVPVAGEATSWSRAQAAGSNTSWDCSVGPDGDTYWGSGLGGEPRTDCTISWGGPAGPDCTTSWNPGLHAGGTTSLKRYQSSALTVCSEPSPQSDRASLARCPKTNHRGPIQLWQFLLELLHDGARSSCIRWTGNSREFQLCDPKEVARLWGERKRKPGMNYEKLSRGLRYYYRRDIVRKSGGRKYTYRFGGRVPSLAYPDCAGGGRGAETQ
Summed up:
(§1)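 GST fusions of human transcription factors were expressed in yeast and captured with glutathione beads. Once given DNA barcodes and pooled alongside a tag-only sample, they were incubated for 30 min at room temperature with 200 nmole of a random double-stranded 16-mer DNA library in Tris/NaCl/DTT/glycerol buffer, then washed, crosslinked (0.1% formaldehyde), proximity-ligated, PCR-amplified and sequenced on an Illumina NextSeq500. The binding signal of each hexamer is its read frequency for a factor divided by its frequency for the tag-only sample.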

In another assay the target is T2, ELF3 (Homo sapiens, UniProt P78545 1-371).
T2 sequence: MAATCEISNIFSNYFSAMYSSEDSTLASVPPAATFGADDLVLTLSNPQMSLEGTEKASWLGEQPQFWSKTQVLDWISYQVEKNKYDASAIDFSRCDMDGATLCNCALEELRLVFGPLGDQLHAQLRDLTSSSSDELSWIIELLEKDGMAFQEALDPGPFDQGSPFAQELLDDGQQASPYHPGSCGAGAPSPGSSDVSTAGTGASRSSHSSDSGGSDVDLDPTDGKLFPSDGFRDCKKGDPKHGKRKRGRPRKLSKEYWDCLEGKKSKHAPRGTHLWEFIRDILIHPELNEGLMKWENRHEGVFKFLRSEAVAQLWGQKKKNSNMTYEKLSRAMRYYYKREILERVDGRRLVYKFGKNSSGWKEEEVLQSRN
Summed up:
as §1

The target in the next assay is ETV1 (Homo sapiens, UniProt P50549 1-477). The essentials:
as §1

For a further assay, the target named is T3, ERF (Homo sapiens, UniProt P50548 1-548).
T3 sequence: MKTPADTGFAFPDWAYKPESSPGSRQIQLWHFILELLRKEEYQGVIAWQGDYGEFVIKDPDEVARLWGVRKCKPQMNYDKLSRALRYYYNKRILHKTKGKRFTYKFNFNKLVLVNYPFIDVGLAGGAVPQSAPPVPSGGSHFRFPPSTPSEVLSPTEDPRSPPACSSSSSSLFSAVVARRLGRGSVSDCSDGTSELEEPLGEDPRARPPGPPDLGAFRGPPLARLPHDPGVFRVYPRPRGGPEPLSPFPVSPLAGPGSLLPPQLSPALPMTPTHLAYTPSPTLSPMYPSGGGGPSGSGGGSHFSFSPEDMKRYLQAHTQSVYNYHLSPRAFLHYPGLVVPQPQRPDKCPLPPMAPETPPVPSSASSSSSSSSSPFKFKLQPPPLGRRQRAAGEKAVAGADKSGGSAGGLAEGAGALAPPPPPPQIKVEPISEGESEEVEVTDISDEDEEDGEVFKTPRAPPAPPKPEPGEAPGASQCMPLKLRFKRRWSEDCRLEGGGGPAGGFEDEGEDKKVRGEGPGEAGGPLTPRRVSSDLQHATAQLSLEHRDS
The essentials: as §1

A further assay addresses T4, ETV3L (Homo sapiens, UniProt Q6ZN32 1-361).
T4 sequence: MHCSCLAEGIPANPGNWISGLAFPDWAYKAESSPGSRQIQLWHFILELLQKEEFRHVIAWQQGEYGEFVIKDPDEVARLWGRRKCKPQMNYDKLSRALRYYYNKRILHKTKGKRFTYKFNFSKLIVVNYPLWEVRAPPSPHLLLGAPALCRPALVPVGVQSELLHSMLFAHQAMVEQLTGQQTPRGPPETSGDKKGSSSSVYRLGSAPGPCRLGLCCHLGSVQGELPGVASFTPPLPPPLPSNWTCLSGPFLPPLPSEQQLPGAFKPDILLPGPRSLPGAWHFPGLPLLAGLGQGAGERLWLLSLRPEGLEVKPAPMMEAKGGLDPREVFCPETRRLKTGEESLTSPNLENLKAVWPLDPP
Summed up: as §1

Another assay concerns the target T5, ETS2 (Homo sapiens, UniProt P15036 1-469).
T5 sequence: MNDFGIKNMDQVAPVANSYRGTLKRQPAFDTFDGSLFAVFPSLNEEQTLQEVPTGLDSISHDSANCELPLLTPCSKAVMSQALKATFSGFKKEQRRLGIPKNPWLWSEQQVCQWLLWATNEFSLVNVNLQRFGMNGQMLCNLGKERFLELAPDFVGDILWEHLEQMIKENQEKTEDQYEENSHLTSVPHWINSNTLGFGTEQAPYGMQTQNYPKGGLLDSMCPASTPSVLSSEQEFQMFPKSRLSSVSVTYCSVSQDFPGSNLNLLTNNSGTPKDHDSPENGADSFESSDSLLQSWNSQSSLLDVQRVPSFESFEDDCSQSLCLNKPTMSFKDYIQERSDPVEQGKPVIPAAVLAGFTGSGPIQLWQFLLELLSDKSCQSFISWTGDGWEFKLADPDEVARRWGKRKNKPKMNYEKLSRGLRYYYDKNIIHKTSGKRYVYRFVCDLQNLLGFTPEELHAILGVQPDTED
Summed up: as §1

For the next assay, the target named is T6, SPDEF (Homo sapiens, UniProt O95238 1-335).
T6 sequence: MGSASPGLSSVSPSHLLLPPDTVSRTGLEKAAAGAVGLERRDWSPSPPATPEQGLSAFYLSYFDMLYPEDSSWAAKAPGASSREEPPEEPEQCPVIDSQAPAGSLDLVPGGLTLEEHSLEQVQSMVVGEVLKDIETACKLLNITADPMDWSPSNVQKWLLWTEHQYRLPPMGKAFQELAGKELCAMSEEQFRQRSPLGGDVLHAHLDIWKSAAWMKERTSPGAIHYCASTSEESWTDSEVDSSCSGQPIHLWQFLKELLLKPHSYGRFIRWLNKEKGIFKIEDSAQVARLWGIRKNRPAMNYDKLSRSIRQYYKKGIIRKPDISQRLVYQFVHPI
The essentials: as §1

The next assay concerns the target T7, ETV7 (Homo sapiens, UniProt Q9Y603 1-341).
T7 sequence: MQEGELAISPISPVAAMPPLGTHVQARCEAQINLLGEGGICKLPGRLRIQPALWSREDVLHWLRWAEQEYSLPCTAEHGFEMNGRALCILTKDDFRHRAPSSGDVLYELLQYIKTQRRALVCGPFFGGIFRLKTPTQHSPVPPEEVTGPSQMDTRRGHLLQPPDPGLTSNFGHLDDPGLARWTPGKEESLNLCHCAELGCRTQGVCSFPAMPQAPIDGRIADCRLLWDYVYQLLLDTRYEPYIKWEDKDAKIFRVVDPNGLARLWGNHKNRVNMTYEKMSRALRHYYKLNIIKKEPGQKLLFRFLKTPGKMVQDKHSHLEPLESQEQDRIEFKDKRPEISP
The essentials:
as §1

For the next assay, the target named is T8, ETV3 (Homo sapiens, UniProt P41162-2 1-143).
T8 sequence: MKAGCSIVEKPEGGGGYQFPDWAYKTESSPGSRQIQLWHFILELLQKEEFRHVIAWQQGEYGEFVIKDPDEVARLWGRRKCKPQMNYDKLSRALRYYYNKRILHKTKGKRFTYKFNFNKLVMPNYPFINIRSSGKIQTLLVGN
Summed up: as §1

For another assay, the target named is ETV6 (Homo sapiens, UniProt P41212 1-452). The essentials:
as §1

Chain of ETV6 (P41212 whole entry): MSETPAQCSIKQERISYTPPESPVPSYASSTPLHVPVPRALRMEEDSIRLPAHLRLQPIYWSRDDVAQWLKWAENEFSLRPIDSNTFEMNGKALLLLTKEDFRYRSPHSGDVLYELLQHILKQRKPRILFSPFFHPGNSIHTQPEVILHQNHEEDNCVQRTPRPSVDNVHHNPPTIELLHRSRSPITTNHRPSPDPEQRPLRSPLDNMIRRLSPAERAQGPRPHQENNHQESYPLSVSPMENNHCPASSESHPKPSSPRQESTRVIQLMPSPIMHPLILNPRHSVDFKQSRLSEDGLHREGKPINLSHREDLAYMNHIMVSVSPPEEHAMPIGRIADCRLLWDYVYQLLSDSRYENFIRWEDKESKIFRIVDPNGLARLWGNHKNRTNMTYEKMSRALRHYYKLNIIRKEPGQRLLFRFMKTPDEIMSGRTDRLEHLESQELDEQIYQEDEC
Chain of ETV1 (P50549 whole entry): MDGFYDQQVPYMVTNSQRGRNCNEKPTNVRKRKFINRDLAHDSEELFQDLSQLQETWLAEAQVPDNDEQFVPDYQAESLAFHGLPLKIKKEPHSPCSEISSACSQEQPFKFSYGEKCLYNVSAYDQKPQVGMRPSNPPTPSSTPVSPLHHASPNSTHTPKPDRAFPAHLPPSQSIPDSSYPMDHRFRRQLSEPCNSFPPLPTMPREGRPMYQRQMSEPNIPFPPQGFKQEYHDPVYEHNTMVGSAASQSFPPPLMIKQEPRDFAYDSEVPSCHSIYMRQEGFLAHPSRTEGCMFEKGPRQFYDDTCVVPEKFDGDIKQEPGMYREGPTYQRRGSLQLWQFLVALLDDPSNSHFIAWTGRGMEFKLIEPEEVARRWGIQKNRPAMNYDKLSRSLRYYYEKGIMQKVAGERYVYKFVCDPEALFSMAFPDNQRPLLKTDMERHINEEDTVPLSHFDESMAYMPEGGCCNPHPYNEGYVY

Take ATGCCA: the binding signal in the assay with ETV2 is 1.06 fold enrichment (6-mer frequency, TF over GST control); with ELF3, 1.09 fold enrichment (6-mer frequency, TF over GST control); with ETV1, 1.02 fold enrichment (6-mer frequency, TF over GST control); with ERF it was 1 fold enrichment (6-mer frequency, TF over GST control); in the assay with ETV3L, 1.02 fold enrichment (6-mer frequency, TF over GST control); with ETS2 it was 1.03 fold enrichment (6-mer frequency, TF over GST control). The binding signal is 1.04 fold enrichment (6-mer frequency, TF over GST control) in the assay with SPDEF; 1.08 fold enrichment (6-mer frequency, TF over GST control) in the assay with ETV7; 1.13 fold enrichment (6-mer frequency, TF over GST control) in the assay with ETV3; 1.05 fold enrichment (6-mer frequency, TF over GST control) with ETV6.

The values above are taken from publication PMC7862700, “An all-to-all approach to the identification of sequence-specific readers for epigenetic DNA modifications on cytosine”.
